# Laboratory results published in PubChem BioAssay (EPA / NIEHS).
# The source made the active and inactive calls. Rule for the calls: active = hit-call score of the fitted dose curve at least 0.9, where 1 is the maximum; inactive = score below 0.9.
# Read-out: Cytochrome P450 3A7 (Homo sapiens) (UniProt P24462)
# Experiment: LTEA_HepaRG_CYP3A7: Life Technologies and Expression Analysis (LTEA) Assay for CYP3A7 using HepaRG (AID 2283492)
# Conditions: mRNA level, 48 h; actives raise or lower the signal
# Protocol: LTEA_HepaRG is a cell based, multiplexed-readout assay that uses HepaRG, a human liver cell line, with measurements taken at 48 hours after chemical dosing on a 96-well plate.LTEA_HepaRG_CYP3A7 is one of 102 assay component(s) measured in the LTEA HepaRG cell culture assay. It is a marker of NR mediated metabolism/Undifferentiated hepatocyte.Data from the assay component LTEA_HepaRG_CYP3A7 was analyzed into 1 endpoint. This assay endpoint, LTEA_HepaRG_CYP3A7, was analyzed with bidirectional fitting relative to DMSO as the negative control and baseline of activity. Using a type of inducible reporter, measures of mRNA induction for gain or loss-of-signal activity can be used to understand regulation of transcription factor activity. To generalize the intended target to other relatable targets, this assay endpoint is annotated to the cyp intended target family, where the subfamily is xenobiotic metabolism.
# A total of 1060 chemcials from the ToxCast library were tested in eight-point concentration-response experiments. Cell culture and cytotoxicity assays were conducted at Thermo Fisher Scientific's Custom Services facility (Madison, WI). A single lot of human HepaRG cells (Thermo Fisher Scientific, Frederick, MD) was used for the cell culture experiments. 96-well format collagen type I coated plates of human HepaRG cells were prepared using established methods. Briefly, cryopreserved HepaRG cells were thawed, plated at a density of approximately 100,000 cells/well in HepaRG Thaw, Plate, and General Purpose media (HPRG770, Thermo Fisher Scientific), and incubated for 48 hours. 0.5% DMSO was selected as vehicle control to balance the requisite need of DMSO in HepaRG cultures to maintain differentiation (for example, baseline metabolism, proportions of hepatocytes vs. cholangiocytes), while enabling further hepatic receptor pathway activation (for example, PXR and CAR) in response to chemical exposure. 48 hours after plating, the culture medium was replaced with HepaRG Serum-Free Incudtion Media. Cells were exposed to each test chemical in duplicate and maintained in CO2 incubators for another 48 hours. Chemical plates were thawed to room temperature and 200x concentrations of treatment groups were prepared. 8-point conentration-reponse curves were made with the highest exposure at 100 uM, followed by half-log dilutions, all in 0.5% DMSO. Each test plate contained variouse controls, induction positive controls (1mM phenobarbital), cytotoxicity positive controls ([…] aflatoxin B1), vehicle controls (0.5% DMSO), and total lysis controls (0.5% DMSO). Cell morphology images were taken using an Essen IncuCyte FLR automated microscope, with six 96-well plates imaged in about 24 minutes. Images were captured and exported and JPEG files. Spent culture media was transfered to black-well plates for the LDH assay, and remaining media was sorted at -80 C for later use. Cells were treated with RLT buffer and frozen until shipped for gene expression analysis. Total RNA was isolated from the cell suspension in 75 uL of Buffer RLT (Qiagen, Germantown, MD 20874) by Quintiles/Expression Analysis (Durham, NC) using a custom isolation procedure. Total RNA from each plate well was transferred to a preamplification plate. Fluidigm's 96.96 Dynamic ArrayTM (Fluidigm, Amsterdam, the Netherlands) technology was used for gene expression analyses by quantitative reverse transcription polymerase chain reaction (qRT-PCR, performed by Quintiles/Expression Analysis, Durham, NC)89. Standard TaqManTM Assays (Applied Biosystems/ThermoFisher Scientific, Foster City, CA) were used to assess the expression of 93 genes selected based on their selectivity and sensitivity to important hepatic receptors known to be modulated by environmental chemicals; importance in human hepatocyte functionality; and hepatotoxicity. […]
# Chain of Cytochrome P450 3A7 (Homo sapiens) (P24462 whole entry, looked up): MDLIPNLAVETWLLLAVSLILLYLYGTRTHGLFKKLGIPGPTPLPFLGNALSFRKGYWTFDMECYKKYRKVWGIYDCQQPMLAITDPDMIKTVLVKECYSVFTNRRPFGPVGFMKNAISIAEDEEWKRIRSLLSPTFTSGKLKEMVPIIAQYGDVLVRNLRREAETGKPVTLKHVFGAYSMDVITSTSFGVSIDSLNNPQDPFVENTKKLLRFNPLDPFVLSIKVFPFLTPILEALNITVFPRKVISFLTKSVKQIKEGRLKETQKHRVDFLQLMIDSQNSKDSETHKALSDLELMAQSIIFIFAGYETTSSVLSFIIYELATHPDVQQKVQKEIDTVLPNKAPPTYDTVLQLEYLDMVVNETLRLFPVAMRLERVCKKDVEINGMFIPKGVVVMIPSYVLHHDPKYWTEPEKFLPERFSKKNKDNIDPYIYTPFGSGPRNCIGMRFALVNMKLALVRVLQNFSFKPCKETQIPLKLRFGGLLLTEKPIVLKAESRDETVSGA
Compound,AC50,outcome
O=C(O)Cc1cc(I)c(Oc2cc(I)c(O)c(I)c2)c(I)c1,45.4 µM (active),
CCCCC(CC)COC(=O)CCCCC(=O)OCC(CC)CCCC (stereo not given),,inactive
c1ccc2c(c1)ccc1ccccc12,5.99 µM (active),
CC(O)CO (stereo not given),,inactive
O=C(O)c1ccccc1C(c1ccc(O)cc1)c1ccc(O)cc1,,inactive
Cc1oc(-c2ccccc2)nc1CCOc1ccc(C[C@H](Nc2ccccc2C(=O)c2ccccc2)C(=O)O)cc1,25.7 µM (active),
CCCCOCCO,,inactive
Cc1cc(C)c(O)c(C)c1,7.49 µM (active),
O=c1c(-c2ccc(O)cc2)coc2cc(O)ccc12,,inactive
N#C[C@@H]1CC(F)(F)CN1C(=O)CNC1CC2CCC(C1)N2c1ncccn1 (stereo not given in full),,inactive
CN1CCN(c2ccccc2/C=C2\SCCN(c3ccc(Cl)c(Cl)c3)C2=O)CC1,,inactive
NC(=O)N1C(=O)C(C(=O)c2cc(Cl)cs2)c2cc(F)c(Cl)cc21 (stereo not given),24.8 µM (active),
CC(C)CCCCCCOC(=O)CCCCC(=O)OCCCCCCC(C)C,,inactive
CCCOc1sc(C(=O)N2CCC(c3cc(CN)ccc3F)CC2)c(C)c1Br,,inactive
CCOC(=O)CC(O)(CC(=O)OCC)C(=O)OCC,,inactive
CC(C)(C)c1cc(C(C)(C)C)c(O)c(C(C)(C)C)c1,10.9 µM (active),
COc1ccc([N+](=O)[O-])cc1N,,inactive
OCCC(F)(F)C(F)(F)C(F)(F)C(F)(F)C(F)(F)C(F)(F)F,,inactive
CCCCCCCC(=O)O,,inactive
O=C(OCCOCCOC(=O)c1ccccc1)c1ccccc1,,inactive

Compound,AC50,outcome
COCC(C)OCC(C)O (stereo not given),,inactive
C[C@@H]1C[C@H]2[C@@H]3CCC4=CC(=O)C=C[C@]4(C)[C@@]3(F)[C@@H](O)C[C@]2(C)[C@@]1(O)C(=O)COP(=O)(O)O,,inactive
c1ccc2c(c1)Cc1ccccc1-2,,inactive
CCCCCCC(=O)O,,inactive
CC(=O)CC(C)(C)O,,inactive
CC(C)(C)CC(C)(C)c1ccc(O)c(-n2nc3ccccc3n2)c1,,inactive
C=C(C)C(=O)OCCC(F)(F)C(F)(F)C(F)(F)C(F)(F)C(F)(F)C(F)(F)F,,inactive
Cc1cc(CCN2CCN(c3nsc4ccccc34)CC2)cc2c1NC(=O)CC2(C)C,79.5 µM (active),
CC[C@H](C)[C@@H](C(=O)O)n1sc2ccccc2c1=O,,inactive
c1ccc2cc3c(ccc4ccccc43)cc2c1,15.7 µM (active),
OCCC(F)(F)C(F)(F)C(F)(F)C(F)(F)C(F)(F)C(F)(F)C(F)(F)C(F)(F)F,,inactive
CC(C)(C)c1cccc(C(C)(C)C)c1O,,inactive
CC(=O)NC1(c2cccc(F)c2)CCN(CC[C@@]2(c3ccc(Cl)c(Cl)c3)CN(c3ccccc3)C(=O)CO2)CC1,4.05 µM (active),
CCCCCCCCC(=O)O,,inactive
CCC(=C(c1ccc(O)cc1)c1ccc(OCCN(C)C)cc1)c1ccccc1,3.5 µM (active),
CC(C)(C)c1ccc(O)c(C(C)(C)C)c1,,inactive
CC[C@H](c1ccc(O)cc1)[C@@H](CC)c1ccc(O)cc1,,inactive
Nc1cccc2c(N)cccc12,,inactive
ClC1=C(Cl)C(Cl)(Cl)C(Cl)=C1Cl,,inactive
CN(C)C=O,,inactive
